The text below walks through data of PubChem BioAssay (EPA / NIEHS).

The source made the active and inactive calls. How the source made its calls: active means hit-call score of the fitted dose curve at least 0.9, where 1 is the maximum; inactive means score below 0.9.

Common to all, as to conditions: mRNA level, 48 h; actives raise or lower the signal
Read-out in assay [1]: Insulin-like growth factor-binding protein 1 (IGFBP1), IGFBP1 (gene 3484)
In words: LTEA_HepaRG_IGFBP1: Life Technologies and Expression Analysis (LTEA) Assay for Insulin-like growth factor-binding protein 1 (IGFBP1) using HepaRG (AID 2283508). The gist of the method:
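Differentiated human HepaRG cells in serum-free induction medium were exposed in duplicate for 48 h to eight concentrations, top 100 uM with half-log dilutions, in 0.5% DMSO. Transcript levels came from qRT-PCR normalised to ACTB, GAPDH and POLR2A, fitted bidirectionally against DMSO.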

Read-out in assay [2]: Interleukin 6 (IL6), IL6 (gene 3569)
In words: LTEA_HepaRG_IL6: Life Technologies and Expression Analysis (LTEA) Assay for Interleukin 6 (IL6) using HepaRG (AID 2283509). In outline:
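HepaRG cells exposed in duplicate for 48 h to eight half-log concentrations, top 100 uM, in 0.5% DMSO serum-free induction medium. mRNA measured by qRT-PCR, normalized to ACTB, GAPDH and POLR2A. Bidirectional fit versus DMSO.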

Read-out in assay [3]: Interleukin 6 Receptor (IL6R), IL6R (gene 3570)
Kind of assay: LTEA_HepaRG_IL6R: Life Technologies and Expression Analysis (LTEA) Assay for Interleukin 6 Receptor (IL6R) using HepaRG (AID 2283510). The gist of the method:
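Concentration-response in human liver HepaRG cells: eight concentrations from 100 uM downward by half-logs, 48 h exposure, 0.5% DMSO vehicle. IL6R mRNA change measured by qRT-PCR and fitted in both directions relative to vehicle.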

Read-out in assay [4]: Potassium channel subfamily K member 1 (KCNK1), KCNK1 (gene 3775)
In words: LTEA_HepaRG_KCNK1: Life Technologies and Expression Analysis (LTEA) Assay for Potassium channel subfamily K member 1 (KCNK1) using HepaRG (AID 2283511). In outline: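 Differentiated HepaRG cells, 48 h exposure in serum-free induction medium with 0.5% DMSO; 8 concentrations, half-log from 100 uM, duplicate. KCNK1 mRNA by qRT-PCR, normalized to ACTB, GAPDH, POLR2A; bidirectional fit vs DMSO.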

Read-out in assay [5]: Keratin 19 (KRT19), KRT19 (gene 3880)
In words: LTEA_HepaRG_KRT19: Life Technologies and Expression Analysis (LTEA) Assay for Keratin 19 (KRT19) using HepaRG (AID 2283512). In outline:
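Differentiated human HepaRG cells, plated 48 h, were exposed in duplicate for 48 h in serum-free induction medium to eight half-log concentrations up to 100 uM in 0.5% DMSO. KRT19 mRNA was quantified by qRT-PCR, normalized to ACTB, GAPDH and POLR2A, and fitted bidirectionally versus DMSO.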

Read-out in assay [6]: JUN Transcription Factor, JUN (gene 3725)
In words: LTEA_HepaRG_JUN: Life Technologies and Expression Analysis (LTEA) Assay for JUN Transcription Factor using HepaRG (AID 2283513). In outline:
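Human HepaRG liver cells receive test chemicals in 0.5% DMSO for 48 h across an eight-point range topping at 100 uM. Expression changes in JUN are scored in both directions against the DMSO vehicle.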

Read-out in assay [7]: Lipase C (LIPC), LIPC (gene 3990)
In words: LTEA_HepaRG_LIPC: Life Technologies and Expression Analysis (LTEA) Assay for Lipase C (LIPC) using HepaRG (AID 2283514). The gist of the method: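 HepaRG cells, 48 h after plating, treated in duplicate for 48 h in serum-free induction medium over 8 half-log concentrations from 100 uM, 0.5% DMSO. LIPC mRNA by TaqMan qRT-PCR normalized to ACTB/GAPDH/POLR2A; bidirectional fit versus DMSO.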

Read-out in assay [8]: Lipoprotein lipase (LPL), LPL (gene 4023)
Kind of assay: LTEA_HepaRG_LPL: Life Technologies and Expression Analysis (LTEA) Assay for Lipoprotein lipase (LPL) using HepaRG (AID 2283515). The gist of the method: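 Differentiated HepaRG cells, plated 48 h, then exposed 48 h in serum-free induction medium to 8 concentrations (top 100 uM, half-log steps) in 0.5% DMSO, duplicate. LPL mRNA measured by qRT-PCR, normalized to ACTB, GAPDH and POLR2A.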

Read-out in assay [9]: MicroRNA 122 (MIR122), gene 406906
In words: LTEA_HepaRG_MIR122: Life Technologies and Expression Analysis (LTEA) Assay for MicroRNA 122 (MIR122) using HepaRG (AID 2283516). Further: the transcript read is the microRNA miR-122. In outline: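 HepaRG, 48 h exposure, 8-pt half-log from 100 uM, 0.5% DMSO; TaqMan qRT-PCR; bidirectional fit vs DMSO.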

Read-out in assay [10]: matrix metalloproteinase-10 (MMP10), MMP10 (gene 4319)
In words: LTEA_HepaRG_MMP10: Life Technologies and Expression Analysis (LTEA) Assay for matrix metalloproteinase-10 (MMP10) using HepaRG (AID 2283517). In outline:
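Differentiated HepaRG cells in serum-free induction medium exposed 48 h in duplicate to 8-point half-log series up to 100 uM in 0.5% DMSO. mRNA quantified by qRT-PCR, normalised to ACTB, GAPDH, POLR2A; bidirectional fit versus DMSO.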

Read-out in assay [11]: MYC, MYC (gene 4609)
Kind of assay: LTEA_HepaRG_MYC: Life Technologies and Expression Analysis (LTEA) Assay for MYC using HepaRG (AID 2283518). In outline:
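Differentiated human HepaRG cells, plated 48 h then switched to serum-free induction medium, were exposed in duplicate for 48 h to 8-point half-log series up to 100 uM in 0.5% DMSO. MYC mRNA measured by qRT-PCR, normalized to ACTB/GAPDH/POLR2A.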

Read-out in assay [12]: matrix metalloproteinase-3 (MMP3), MMP3 (gene 4314)
Kind of assay: LTEA_HepaRG_MMP3: Life Technologies and Expression Analysis (LTEA) Assay for matrix metalloproteinase-3 (MMP3) using HepaRG (AID 2283519). In outline:
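HepaRG cells (~100,000/well) in serum-free induction medium were dosed in duplicate for 48 h with an 8-point half-log series from 100 uM, 0.5% DMSO. MMP3 mRNA was quantified by Fluidigm TaqMan qRT-PCR, normalized to three housekeeping genes.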

Read-out in assay [13]: Paternally Expressed 10 (PEG10), PEG10 (gene 23089)
In words: LTEA_HepaRG_PEG10: Life Technologies and Expression Analysis (LTEA) Assay for Paternally Expressed 10 (PEG10) using HepaRG (AID 2283520).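 On AC50: PEG10 transcript by qRT-PCR normalised to ACTB GAPDH and POLR2A.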 The gist of the method: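 Chemicals tested on HepaRG cells for 48 h, highest concentration 100 uM. PEG10 expression assessed by qRT-PCR relative to DMSO control.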

Read-out in assay [14]: Nuclear factor NF-kappa-B p105 subunit (Homo sapiens) (UniProt P19838)
In words: LTEA_HepaRG_NFKB1: Life Technologies and Expression Analysis (LTEA) Assay for Nuclear Factor Kappa B Subunit 1 (NFKB1) using HepaRG (AID 2283521).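 Further: TaqMan qRT-PCR transcript normalised to ACTB GAPDH and POLR2A housekeeping genes.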 The gist of the method: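 Differentiated human HepaRG cells were exposed for 48 h in serum-free induction medium to eight concentrations (top 100 uM, half-log steps, 0.5% DMSO), in duplicate. NFKB1 mRNA was measured by TaqMan qRT-PCR, normalized to ACTB/GAPDH/POLR2A, and fitted bidirectionally against DMSO.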

Read-out in assay [15]: Protein phosphatase 2A (PPP2R4), PTPA (gene 5524)
In words: LTEA_HepaRG_PPP2R4: Life Technologies and Expression Analysis (LTEA) Assay for Protein phosphatase 2A (PPP2R4) using HepaRG (AID 2283522). The gist of the method: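 Gene-expression endpoint in HepaRG hepatic cells: 48 h treatment across eight half-log concentrations up to 100 uM in 0.5% DMSO. PPP2R4 mRNA by qRT-PCR, normalized to three endogenous control genes.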

Read-out in assay [16]: Phosphatase and tensin (PTEN), PTEN (gene 5728)
Kind of assay: LTEA_HepaRG_PTEN: Life Technologies and Expression Analysis (LTEA) Assay for Phosphatase and tensin (PTEN) using HepaRG (AID 2283523). The gist of the method:
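HepaRG cells, 48 h after plating, exposed in duplicate for 48 h in serum-free induction medium to 8 half-log concentrations up to 100 uM (0.5% DMSO). PTEN mRNA by qRT-PCR, normalized to ACTB, GAPDH, POLR2A; bidirectional fit versus DMSO.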

Read-out in assay [17]: solute carrier (SLC22A1), SLC22A1 (gene 6580)
Kind of assay: LTEA_HepaRG_SLC22A1: Life Technologies and Expression Analysis (LTEA) Assay for solute carrier (SLC22A1) using HepaRG (AID 2283524). In outline: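 Differentiated human HepaRG cells in serum-free induction medium, exposed 48 h in duplicate to 8-point half-log series from 100 µM top in 0.5% DMSO. SLC22A1 mRNA by TaqMan qRT-PCR normalized to ACTB, GAPDH, POLR2A; bidirectional fit versus DMSO.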

Read-out in assay [18]: Pyruvate Dehydrogenase Kinase 4 (PDK4), PDK4 (gene 5166)
In words: LTEA_HepaRG_PDK4: Life Technologies and Expression Analysis (LTEA) Assay for Pyruvate Dehydrogenase Kinase 4 (PDK4) using HepaRG (AID 2283525). The gist of the method: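 HepaRG cells plated 48 h, then switched to serum-free induction medium and exposed in duplicate for 48 h to 8 half-log concentrations from 100 uM in 0.5% DMSO. PDK4 mRNA measured by qRT-PCR, normalized to ACTB, GAPDH and POLR2A; bidirectional fit versus DMSO.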

Read-out in assay [19]: NAD(P)H dehydrogenase [quinone] 1 (NQO1), NQO1 (gene 1728)
Kind of assay: LTEA_HepaRG_NQO1: Life Technologies and Expression Analysis (LTEA) Assay for NAD(P)H dehydrogenase [quinone] 1 (NQO1) using HepaRG (AID 2283526). In outline:
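Human HepaRG hepatic cells received chemicals for 48 h in serum-free induction medium with 0.5% DMSO, up to 100 uM. Expression was assessed by TaqMan qRT-PCR against housekeeping controls and fitted bidirectionally against DMSO.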

Read-out in assay [20]: Nuclear factor erythroid 2-related factor 2 (Homo sapiens) (UniProt Q16236)
In words: LTEA_HepaRG_NFE2L2: Life Technologies and Expression Analysis (LTEA) Assay for Nuclear factor erythroid 2-related factor 2 (NFE2L2) Transcription Factor using HepaRG (AID 2283527).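 Further: TaqMan qRT-PCR transcript level normalised to ACTB GAPDH and POLR2A housekeeping genes.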 The gist of the method:
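Differentiated human HepaRG cells, serum-free induction medium, exposed 48 h in duplicate to eight half-log concentrations up to 100 uM in 0.5% DMSO. NFE2L2 mRNA by Fluidigm TaqMan qRT-PCR, normalised to ACTB, GAPDH, POLR2A; bidirectional change versus DMSO.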

Nuclear factor NF-kappa-B p105 subunit (Homo sapiens), sequence (P19838 whole entry, looked up): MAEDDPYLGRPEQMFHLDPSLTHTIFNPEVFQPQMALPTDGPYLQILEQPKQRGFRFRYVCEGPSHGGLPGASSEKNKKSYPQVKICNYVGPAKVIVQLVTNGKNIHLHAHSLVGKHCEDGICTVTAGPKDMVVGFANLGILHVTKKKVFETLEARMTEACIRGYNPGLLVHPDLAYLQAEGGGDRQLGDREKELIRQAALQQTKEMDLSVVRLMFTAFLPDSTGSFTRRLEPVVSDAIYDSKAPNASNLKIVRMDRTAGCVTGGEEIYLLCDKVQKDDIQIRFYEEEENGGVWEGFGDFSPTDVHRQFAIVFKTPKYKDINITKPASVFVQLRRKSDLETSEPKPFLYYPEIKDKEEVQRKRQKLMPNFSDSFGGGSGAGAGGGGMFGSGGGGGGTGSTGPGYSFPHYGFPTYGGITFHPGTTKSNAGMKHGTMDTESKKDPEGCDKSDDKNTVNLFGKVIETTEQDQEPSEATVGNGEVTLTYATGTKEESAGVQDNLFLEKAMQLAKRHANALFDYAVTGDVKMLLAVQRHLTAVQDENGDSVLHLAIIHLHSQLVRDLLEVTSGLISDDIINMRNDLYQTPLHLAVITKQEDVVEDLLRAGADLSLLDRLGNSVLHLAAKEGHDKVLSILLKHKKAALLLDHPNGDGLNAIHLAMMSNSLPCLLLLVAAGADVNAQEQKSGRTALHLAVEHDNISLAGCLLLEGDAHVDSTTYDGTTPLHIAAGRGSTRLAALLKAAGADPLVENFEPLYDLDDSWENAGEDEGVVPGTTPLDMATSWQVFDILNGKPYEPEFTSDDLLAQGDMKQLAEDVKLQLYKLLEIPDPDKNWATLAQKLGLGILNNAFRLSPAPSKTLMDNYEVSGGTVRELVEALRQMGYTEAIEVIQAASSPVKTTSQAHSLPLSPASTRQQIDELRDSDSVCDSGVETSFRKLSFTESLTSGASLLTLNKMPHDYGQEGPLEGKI
Nuclear factor erythroid 2-related factor 2 (Homo sapiens), sequence (Q16236 whole entry, looked up): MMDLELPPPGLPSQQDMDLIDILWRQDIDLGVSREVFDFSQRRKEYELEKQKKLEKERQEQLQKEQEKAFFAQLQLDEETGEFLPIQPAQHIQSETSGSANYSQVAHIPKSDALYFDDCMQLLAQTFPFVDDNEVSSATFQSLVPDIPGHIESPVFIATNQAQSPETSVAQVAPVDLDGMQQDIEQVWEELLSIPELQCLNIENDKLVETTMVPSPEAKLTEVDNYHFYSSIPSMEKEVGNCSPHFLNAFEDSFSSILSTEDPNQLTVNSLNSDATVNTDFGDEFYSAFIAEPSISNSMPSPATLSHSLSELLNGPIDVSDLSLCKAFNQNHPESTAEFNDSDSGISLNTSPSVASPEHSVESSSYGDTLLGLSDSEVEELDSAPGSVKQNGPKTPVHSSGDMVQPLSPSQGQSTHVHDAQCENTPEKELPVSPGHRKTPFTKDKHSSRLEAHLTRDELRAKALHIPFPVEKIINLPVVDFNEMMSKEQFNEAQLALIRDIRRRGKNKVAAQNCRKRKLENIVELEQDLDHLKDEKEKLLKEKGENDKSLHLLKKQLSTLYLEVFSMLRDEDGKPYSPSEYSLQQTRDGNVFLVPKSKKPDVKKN

For the molecule `Nn1cnnc1`, the result in [1], in assay [2], in assay [3], in assay [4], in [5] and in [6] was inactive. For the same molecule, the outcome in assay [7], in assay [8], in assay [9], in assay [10], in assay [11] and in assay [12] was inactive. Further, the molecule was classed as inactive in assay [13], in assay [14], in assay [15], in [16], in assay [17] and in assay [18]. Moreover, the result in assay [19] and in assay [20] was inactive.
As for `CCCN(CCC)N=O`, the result in [1], in [2], in [3], in [4], in assay [5] and in assay [6] was inactive. The molecule was classed as inactive in assay [7], in assay [8], in [9], in [10], in assay [11] and in assay [12]. The molecule was called inactive in [13], in [14], in assay [15], in [16], in assay [17] and in assay [18]. Besides, the outcome in [19] was inactive.
Broadly, the AC50 is the concentration giving half of the maximal activity seen. On to `CCC(C)c1cc([N+](=O)[O-])cc([N+](=O)[O-])c1O` (centres undefined), for which the AC50 in [1] is 4.09 µM (active); in assay [2], 4.95 µM (active); in assay [4], 27.5 µM (active); in assay [5] it was 2.53 µM (active); in assay [7], 1.83 µM (active); in [8], 758 nM (active). The AC50 in assay [9] is 2.73 µM (active); in [10], 3.93 µM (active); in assay [11], 9.27 µM (active); in assay [12], 2.23 µM (active); in [13], 1.26 µM (active); in assay [15] it was 1.25 µM (active). In addition, the AC50 in assay [16] was 5.41 µM (active); in assay [17] it was 1.74 µM (active); in assay [19], 3.47 µM (active). Besides, the outcome in [3], in assay [6], in [14], in assay [18] and in assay [20] was inactive.
